From the supplement of paper PMC12669032
Where “and” joins values, the source holds several entries; their conditions need not be identical. Equal entries are not always repeated. A number with no mark means an inactive call.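 How the source made its calls: active = AUC reduced over 20% with Padj below 0.05 in at least 2 of 3 replicates; inactive = otherwise.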

What was measured:
Experiment in all cases: growth AUC relative to DMSO control (median of replicates) (fraction); higher = more growth (less inhibition), active = hit call of the paper
Settings in all cases: 20 µM; 24 h
Akkermansia muciniphila = system: Akkermansia muciniphila
Summary of the method: (§1)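 Three biological replicates, each grown on a separate day, were combined as a median for every value. In each, a gut bacterial monoculture in mGAM started at OD600 0.05 and grew anaerobically at 37 °C with 20 µM compound (1% DMSO), with OD600 read hourly over 24 h. Area under the growth curve was normalised against the plate median of solvent-only wells, or against row and column medians on the industrial chemical plate, after the minimum OD was set to 0.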

Bacteroides caccae = system: Bacteroides caccae
Summary of the method: as §1

Bacteroides clarus = system: Bacteroides clarus
Summary of the method: as §1

Bacteroides dorei = system: Bacteroides dorei
Summary of the method: as §1

Bacteroides stercoris = system: Bacteroides stercoris
Summary of the method: as §1

[1] = system: Bacteroides thetaiotaomicron
Summary of the method: as §1

Bacteroides uniformis = system: Bacteroides uniformis
Summary of the method: as §1

[2] = system: Bifidobacterium longum subsp. longum
Summary of the method: as §1

Clostridium difficile = system: Clostridium difficile
Summary of the method: as §1

Collinsella aerofaciens = system: Collinsella aerofaciens
Summary of the method: as §1

Coprococcus comes = system: Coprococcus comes
Summary of the method: as §1

Escherichia coli ED1a = system: Escherichia coli ED1a
Summary of the method: as §1

Escherichia coli IAI1 = system: Escherichia coli IAI1
Summary of the method: as §1

Eubacterium rectale = system: Eubacterium rectale
Summary of the method: as §1

[3] = system: Fusobacterium nucleatum subsp. animalis
Summary of the method: as §1

Lactobacillus gasseri = system: Lactobacillus gasseri
Summary of the method: as §1

Lactobacillus paracasei = system: Lactobacillus paracasei
Summary of the method: as §1

Odoribacter splanchnicus = system: Odoribacter splanchnicus
Summary of the method: as §1

[4] = system: Parabacteroides distasonis
Summary of the method: as §1

Parabacteroides merdae = system: Parabacteroides merdae
Summary of the method: as §1

Row | Compound | growth AUC (Akkermansia muciniphila) | growth AUC (Bacteroides caccae) | growth AUC (Bacteroides clarus) | growth AUC (Bacteroides dorei) | growth AUC (Bacteroides stercoris) | growth AUC [1] | growth AUC (Bacteroides uniformis) | growth AUC [2] | growth AUC (Clostridium difficile) | growth AUC (Collinsella aerofaciens) | growth AUC (Coprococcus comes) | growth AUC (Escherichia coli ED1a) | growth AUC (Escherichia coli IAI1) | growth AUC (Eubacterium rectale) | growth AUC [3] | growth AUC (Lactobacillus gasseri) | growth AUC (Lactobacillus paracasei) | growth AUC (Odoribacter splanchnicus) | growth AUC [4] | growth AUC (Parabacteroides merdae)
1 | CCOP(=S)(OCC)Oc1cc(C)nc(N(CC)CC)n1 | 1.03 | 0.926 | 0.979 | 0.976 | 0.938 | 0.961 | 0.943 | 1.01 | 1 | 0.994 | 1.03 | 0.996 | 0.994 | 0.969 | 1.01 | 1.02 | 1.02 | 1.08 | 0.845 | 0.963
2 | Clc1cccc(C(Cl)(Cl)Cl)n1 | 1.16 | 1.01 | 1.01 | 0.948 | 1.03 | 1.02 | 0.961 | 1.06 | 1.01 | 0.974 | 1.02 | 0.974 | 0.976 | 1.05 | 1.01 | 0.889 | 1.01 | 0.964 | 1 | 0.967
3 | Clc1cc(Cl)c(Cl)cc1Cl | 1.01 | 0.997 | 0.987 | 0.981 | 1.14 | 0.982 | 1.01 | 1.07 | 0.98 | 1.01 | 0.971 | 1.02 | 1.04 | 0.986 | 1.15 | 0.973 | 0.991 | 1.01 | 1.05 | 0.998
4 | CNc1cnn(-c2cccc(C(F)(F)F)c2)c(=O)c1Cl | 0.94 | 0.979 | 1.02 | 1.01 | 0.914 | 0.994 | 0.991 | 0.989 | 0.937 | 1.03 | 0.978 | 0.99 | 0.981 | 0.995 | 0.946 | 0.975 | 0.943 | 0.992 | 1.01 | 0.989
5 | Cc1ccn2nc(S(=O)(=O)Nc3c(F)cccc3F)nc2n1 | 1.04 | 0.968 | 0.986 | 0.957 | 0.955 | 0.985 | 1.06 | 1.03 | 1.03 | 0.945 | 0.981 | 0.969 | 0.965 | 1.1 | 1.1 | 0.999 | 1.02 | 1.09 | 1.02 | 1
6 | CCN(CC)c1nc(C)cc(OP(=S)(OC)OC)n1 | 0.948 | 0.979 | 0.974 | 1 | 0.927 | 0.945 | 0.976 | 0.967 | 1.02 | 0.989 | 0.982 | 1.03 | 0.978 | 1.06 | 0.996 | 0.984 | 0.982 | 0.966 | 0.813 | 0.962
7 | CCNc1nc(Cl)nc(NC(C)(C)C#N)n1 | 0.889 | 1.02 | 0.983 | 1.04 | 0.946 | 0.998 | 0.986 | 0.946 | 1.05 | 0.997 | 0.988 | 1.02 | 0.988 | 0.889 | 0.949 | 1.19 | 0.968 | 0.985 | 1 | 1.01
8 | Cc1nc(N(C)C)nc(OC(=O)N(C)C)c1C | 1.02 | 0.997 | 0.989 | 1.05 | 1.05 | 1.02 | 0.977 | 0.826 | 1.05 | 1.04 | 1.01 | 0.998 | 0.992 | 0.98 | 1 | 1.1 | 0.978 | 1.01 | 1.03 | 1.04
9 | Cc1cc(Cl)ccc1N=CN(C)C | 1.01 | 1.01 | 0.995 | 1 | 0.985 | 1.03 | 1.02 | 0.981 | 0.998 | 1 | 1.01 | 0.998 | 0.963 | 1.16 | 0.978 | 1.04 | 0.997 | 1.01 | 1.03 | 0.988
10 | O=C(Nc1ccccc1)N(Cc1ccc(Cl)cc1)C1CCCC1 | 0.953 | 0.983 | 0.991 | 0.991 | 0.972 | 0.964 | 0.969 | 1.02 | 1.03 | 0.98 | 0.94 | 1 | 0.99 | 1.03 | 0.985 | 1.01 | 1.06 | 1.03 | 0.893 | 0.922
11 | CN(C)C(CSS(=O)(=O)[O-])CSS(=O)(=O)[O-].[Na+].[Na+] | 0.921 | 0.916 | 1 | 1.09 | 1.04 | 0.983 | 1.14 | 1.25 | 0.955 | 0.969 | 0.999 | 0.983 | 0.998 | 1.47 | 1.18 | 1 | 1.01 | 0.951 | 0.978 | 0.998
12 | CNC(=O)CSP(=S)(OC)OC | 1.19 | 1 | 0.994 | 0.901 | 0.954 | 1.01 | 1 | 1.01 | 0.978 | 0.974 | 1.01 | 0.977 | 0.959 | 1.06 | 0.957 | 0.911 | 0.962 | 0.954 | 0.9 | 0.979
13 | COP(=O)(OC)Oc1ccc(SC)c(C)c1 | 0.861 | 0.994 | 0.978 | 1.03 | 0.981 | 0.979 | 0.982 | 1 | 0.999 | 0.993 | 0.991 | 1 | 1.02 | 0.96 | 0.986 | 1.1 | 1 | 0.994 | 1.02 | 1.05
14 | O=C(O)COc1cc(Cl)c(Cl)cc1Cl | 0.934 | 1.02 | 0.954 | 1.01 | 0.978 | 0.985 | 1.01 | 0.708 | 1.01 | 1.07 | 0.994 | 0.965 | 1.04 | 0.93 | 0.989 | 1.19 | 0.995 | 0.98 | 1 | 0.98
15 | CCCC(Cn1cncn1)c1ccc(Cl)cc1Cl (stereo not given) | 1.01 | 0.936 | 0.987 | 0.977 | 1.2 | 0.949 | 0.941 | 1.07 | 0.911 | 0.992 | 0.919 | 0.997 | 1.03 | 0.73 (active) | 1.05 | 1.05 | 0.987 | 0.962 | 0.991 | 0.969
16 | CC(=NC#N)N(C)Cc1ccc(Cl)nc1 | 0.993 and 0.945 | 0.979 and 0.959 | 1.02 and 0.96 | 0.993 and 1.01 | 1.08 and 0.985 | 0.987 and 0.95 | 1 and 0.993 | 1.03 and 0.979 | 0.986 and 1 | 1.02 | 1.06 and 0.993 | 0.994 and 1 | 0.982 and 1.08 | 0.908 and 0.994 | 0.987 and 0.952 | 0.985 and 1.03 | 1.03 and 0.987 | 1.04 and 1.02 | 1.02 and 1 | 1.04 and 0.98
